Results from PubChem BioAssay AID493085 (Broad Institute, 2011).
About 360 (15%) of roughly 2,400 compounds were called active. About 5% were inconclusive and are not listed.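 The calls were made as follows: active = falling-signal curve with half-maximal concentration at or below ten times the top tested dose; inconclusive = flat fit at 30 to 70% inhibition, or poor fit; inactive = signal rise, flat within 30%, or potency beyond limit.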 These entries were drawn from the full list. Entries with a potency or affinity are not part of this list.

Assay: Tet-On RFP internal-standard readout, HSF1 screen, dose response, cell-based, NIH3T3 R4, HSE-GFP and Tet-On RFP, cherry-pick, set 3 (AID 493085);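 also: cells heat shocked 2 h at 42 °C with doxycycline to induce reporters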
Settings: NIH3T3 R4 HSE-GFP/Tet-RFP reporter, fluorescence, 48 h; series mostly up to 19.5 µM

outcome, inactive:
COc1ccc(-c2nc(CNS(=O)(=O)c3ccc(OC)c(OC)c3)cs2)cc1
Cc1cccc(N2CCN(Cc3nc(-c4ccccc4Cl)oc3C)CC2)n1
Oc1ccc(Br)cc1/C=N/Nc1ccccn1
O=C(N/N=C/c1ccccn1)c1ccc([N+](=O)[O-])cc1
CCOC(=O)C[n+]1c(C)csc1C
CCOc1ccc(NC(=O)C(C)NS(=O)(=O)c2ccc(NC(C)=O)cc2)cc1 (centres undefined)
Cc1ccc(Cn2c(Sc3ncccn3)nc3c2c(=O)[nH]c(=O)n3C)cc1
Cc1nccn1Cc1cccc2ccccc12
CC(=O)NCCNC(=O)c1ccc(CSc2nc3ccccc3s2)cc1
Cc1cc(=O)[nH]c2c1c(=O)[nH]n2C1CC(C)N(C)CC1C (centres undefined)
C=CCOCCN(CCOCC=C)C1=NS(=O)(=O)c2ccccc21
Cc1cc(OCC(=O)NCCc2ccc(S(N)(=O)=O)cc2)c2c(C)cc(=O)oc2c1
NS(=O)(=O)c1ccc(CCNCC#Cc2ccccc2)cc1
CCn1cc(C(=O)NCCCN2CC(C)CC(C)C2)c(=O)c2cc(S(=O)(=O)N(C)C)ccc21 (centres undefined)
O=C(N1CCOCC1)C12CCC3CC(CC(C3)C1)C2
CCCS(=O)(=O)c1cnc(C2COc3ccccc3O2)nc1N (centres undefined)
C=CCn1c(C)nnc1SCC(=O)Nc1nc(C)c(C(=O)N(C)C)s1
O=C1CC(N2CCCCC2)C(=O)N1c1ccccc1 (centres undefined)
Cc1ccc(-n2nc3c(=O)n(CCCC(=O)N4CCC(C(N)=O)CC4)nc(C)c3c2C)cc1
O=S(=O)(Nc1ccc2c(c1)OCCO2)c1cccs1
CC1C(=O)C(C)C(c2ccco2)NC1c1ccco1 (centres undefined)
Nc1nc2n(c1C(=O)c1ccccc1)CCC2
COc1ccc(N2CCN(CC(O)COCCOc3ccc(Br)cc3)CC2)cc1 (centres undefined)
CC(C)(C)c1ccc(-c2nnc3sc(-c4ccccn4)nn23)cc1
Cn1c(C(=O)O)c(CC(=O)Nc2ccc3c(c2)OCCO3)c2ccccc21
CCCS(=O)(=O)N1CCCC(C(=O)N2CCC(Cc3ccccc3)CC2)C1 (centres undefined)
CC(=O)Nc1ccc(-c2nnn(CC(=O)Nc3ccc4c(c3)OCO4)n2)cc1Cl
O=C1Cc2ccccc2C(=O)N1c1cccc(Cl)c1
CC(C)CNC(=O)C1CCN(Cc2ccc(OCc3ccccc3)cc2)CC1
COc1cc(NC(=O)c2cc3cccc(OC)c3o2)cc(C(=O)Nc2cccc(C(F)(F)F)c2)c1
CN(CC(=O)Nc1cccc(F)c1)CC(=O)Nc1cccc(S(N)(=O)=O)c1
COc1ccc(S(=O)(=O)Nc2ccccc2C(=O)N2CCOCC2)cc1Cl
COc1ccc(CN(C)C(=O)c2cc(S(=O)(=O)N3CCOCC3)ccc2N2CCCC2)cc1
Cc1noc(NS(=O)(=O)c2ccc(N3Cc4ccccc4C3=O)cc2)c1C
CCCCN1C=CC(=C2C(=O)c3ccccc3C2=O)C=C1
Fc1ccccc1NC(=S)Nc1ccc(CN2CCOCC2)cc1
COC(=O)C1CCN(C(=O)c2sc3nc(-c4ccccc4)cn3c2C)CC1
CCOC(=O)c1sc2nc3c(cc2c1N)COC(C(C)C)C3 (centres undefined)
CCOC(=O)c1n[nH]c(=O)c2ccccc12
CCCn1c(SCC(=O)c2c(C)[nH]c(C)c2C(=O)OCC)nc2ccccc21
Cc1cccc(Nc2nc(-c3ccc4c(c3)OCCO4)cs2)c1
COc1cccc(-n2nnc3c(=O)n(Cc4ccccc4Cl)cnc32)c1
Nc1nc(Cl)nc(N(c2ccccc2)c2ccccc2)n1
CCOC(=O)Cn1c(CCC(=O)O)ccc1-c1ccc(F)cc1
O=S(=O)(Nc1ccncc1)c1ccc(Cl)cc1
COc1ccc(S(=O)(=O)/C(C#N)=C/Nc2cccc(OC)c2)cc1
NC(=O)c1nsc(C(=O)N(c2cccc(F)c2)C(C(=O)NC2CCCC2)c2ccco2)c1N (centres undefined)
COc1ccc(C(=O)N2CCN=C2SCc2cccnc2)cc1OC
CCN(C(=O)c1ccc2c(SCC(=O)O)c3c(nc2c1)CCC3)c1cc(Cl)ccc1OC
CC(/C=N\NC(=O)c1cc(C)oc1C)=C\c1ccccc1
CCN(CC)C(=O)COC(=O)c1ccc(C)c(NC(=O)c2ccco2)c1
CN1CCN(C(=O)/C(=C\c2cccs2)NC(=O)c2ccco2)CC1
Cc1ccc(N(Cc2cc3ccc(C)cc3[nH]c2=O)C(=O)c2cccs2)cc1
CC1CCCN(c2ncnc3c2cnn3-c2ccc(Cl)cc2)C1 (centres undefined)
CCOC(=O)N1CCC(Nc2ncnc3c2cnn3-c2ccc(Cl)cc2)CC1
c1ccc2c(Nc3nc(-c4ccncc4)nc4ccccc34)cccc2c1
COc1cc(CCCN2CCNC[C@@H]2Cc2ccc(O)cc2)cc(OC)c1OC
O=C(COC(=O)c1ccccc1-n1cnnn1)c1ccc(F)cc1
COc1cccc(-n2c(N)c(-c3nc4ccccc4[nH]3)sc2=S)c1
COc1ccc(CC(=O)Nc2cc(C)on2)cc1
COc1ccc(/C=C/C(=O)NC(=S)NCCc2ccc(OC)c(OC)c2)cc1
COc1ccc(Nc2nc(Nc3ccc(OC)cc3)nc(-n3[nH]c(=O)c(C)c3C)n2)cc1
COc1ccccc1C(O)(C(=O)N(NC(C)=O)c1ccccc1)c1ccccc1OC
Cc1cccc(-c2nnc(NC(=O)c3cccs3)s2)c1
Cc1c(C(=O)Nc2ccc(F)cc2)sc2ncn(CC(=O)N3CCCCC3)c(=O)c12
O=C(Nc1cccc(S(=O)(=O)N2CCOCC2)c1)c1ccccn1
O=[N+]([O-])c1ccc(NCCOc2ccccc2Cl)nc1
O=[N+]([O-])c1cccc(-c2nnc(-c3ccccc3)o2)c1
O=C(c1cccs1)n1nc(-c2ccco2)nc1SCc1ccccc1
NNC(=O)c1ccc(O)cc1O
COc1cc(=O)[nH]c(SCC(=O)Nc2nc3c(s2)CCCC3)n1
CN(C)CCNC(=O)c1cc2c(s1)-c1ccc(Cl)cc1SC2
CCCCC(=O)Nc1cccc(NC(=O)c2cccc(Br)c2)c1
O=C(Nc1nncs1)c1ccc(F)c(S(=O)(=O)N2CCCCC2)c1
O=C(Nc1nc(-c2cccs2)cs1)c1ccc(Cl)s1
Cc1ccc(-c2csc(NC(=O)c3ccc(S(=O)(=O)N4CCc5ccccc54)cc3)n2)cc1
COc1cc2c(cc1OC)C(C(=O)NC1CC1)C1c3ccccc3CCN1C2=O (centres undefined)
NC(=S)N/N=C/c1cc([N+](=O)[O-])ccc1OCCOc1ccccc1
CCC(C)c1ccc(OCc2ccc(C(=O)O)o2)cc1 (centres undefined)
NS(=O)(=O)c1cccc(NC(=O)CNC(=O)CC23CC4CC(CC(C4)C2)C3)c1
CCOc1ccccc1C(=O)Nc1ccc(NC(=O)c2ccccc2)cc1
Cc1cc(C(=O)COC(=O)c2ccco2)c(C)n1Cc1ccco1
C=CCOc1ccn(C)c(=O)n1
O=C1OC2(CCCCC2)OC(=O)C1=CNc1nccs1
Cc1ccc(C)c(N2CCN(CCN3CCCCC3)CC2)c1
Oc1ccccc1-c1nnc(-c2ccc(C(F)(F)F)cc2)o1
COC(=O)C1=C(C)Nc2c(c(=O)n(C)c(=O)n2C)C1c1cccc(O)c1 (centres undefined)
CCC(=O)N1C(C(=O)N2CCCC2)CSC1c1ccc(OC)cc1 (centres undefined)
CNC(=O)Cn1nc(C)c2ccccc2c1=O
O=C(CNC(=O)C12CC3CC(CC(C3)C1)C2)NCc1ccccc1
Cc1cc(C)cc(N(CC(=O)Nc2ccc(Br)cc2)S(=O)(=O)c2c(C)[nH]c(=O)[nH]c2=O)c1
CCOc1ccccc1Nc1nnc(SCc2nnc(-c3cc(OC)c(OC)c(OC)c3)o2)s1
COc1ccc(-n2c(-c3cccc(OC)c3)nc(=S)c3c2CCCC3)cc1
COc1ccc(N2C(=O)C(C)(C)C2c2c(O)ccc3ccccc23)cc1 (centres undefined)
